Source: PubChem BioAssay
Where “and” joins values, the source holds several entries; their conditions need not be identical. Equal values may be shown once. Calls of active or inactive are those of the source.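 Rule for the calls, unless noted: active = thallium flux through the channel raised or lowered by more than 3 SD from vehicle-only wells, actives on both sides; inactive = the rest.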

Assays:
[1] = liver-stage malaria parasite growth inhibition, primary screen, cell-based, HepG2, luciferase luminescence, HepG2 viability (AID 624349; in the data active = parasite load remaining mostly below about 12%, no sharp cut-off; inactive = mostly above about 10%;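 note: 100% = mean of DMSO negative control wells on the same plate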); conditions: P. berghei liver stage in HepG2, luciferase luminescence, concentration not given here; parasite load remaining: stronger effect = lower value; viability: measured here: HepG2 viability without parasites
[2] = Cy5 fluorescence interference with SSB-bound oligo, artefact control for HCV NS3 helicase inhibitor project, biochemical, NIH Clinical Collection, E. coli SSB (AID 743268; call rule not given here)
[3] = system: Hepatitis C virus NS3 helicase; assay: HCV NS3 helicase inhibitors, primary screen, biochemical, fluorescence polarization, NIH Clinical Collection (AID 743270; call rule not given here); conditions: NS3 helicase binding to Cy5-dT15 DNA, stronger effect = higher value, concentration not given here
[4] = target: Single-stranded DNA-binding protein (Escherichia coli (strain K12)) (UniProt P0AGE0); assay: E. coli SSB displacement from DNA, counter-screen for HCV NS3 helicase inhibitor project, biochemical, fluorescence polarization, NIH Clinical Collection (AID 743271; in the data active = inhibition above about 28%); conditions: stronger effect = higher value, concentration not given here
[5] = fluorescence interference in NS3h assay format, artefact control for HCV NS3 helicase inhibitor project, biochemical, NIH Clinical Collection (AID 743272; call rule not given here;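 note: HCV NS3 helicase with a Cy5 labelled single stranded DNA probe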); conditions: fluorescence interference counterscreen, stronger effect = lower value
[6] = modulation of C. elegans fzo-1 (AID 1259413; call rule not given here;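 note: fzo-1 mutant C. elegans worms in liquid wells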); conditions: C. elegans fzo-1 modulator screen, mean read-out; stronger effect = higher value
[7] = survival rescue of mitochondrial mutant cells in low glucose, primary screen, MELAS cybrids, Rieske KO mouse fibroblasts, CellTiter-Glo (AID 1508586;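 active = mean z-score across replicates of 1.96 or higher in either the MELAS or the Rieske mutant cell line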;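 note: z relative to plate mean and SD of compound and empty wells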)
[8] = viability rescue of complex I mutant cybrids, primary screen, cell-based, galactose medium, ATP luminescence (AID 1645843;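 active = z-score of at least 1.8 in each of two replicates, scored against plate mean and spread of sample wells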;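 note: positive z means more ATP and so rescue of galactose-driven cybrid death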); conditions: complex I mutant cybrid cells, 72 h, stronger effect = higher value
[9] = system: F380Y; assay: modulators of BK channel variants, profiling panel, selectivity assay, cell-based, U2OS BacMam, thallium flux, beta subunits (AID 1259406); conditions: at 30 µM;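 note: initial slope of Thallos dye fluorescence rise after thallium is added; log ratio against the mean of 0.3% DMSO vehicle wells on the same plate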
[10] = system: F380Y/beta1; assay: as above; conditions: at 30 µM
[11] = system: F380Y/beta2Delta; assay: as above; conditions: at 30 µM
[12] = system: F380Y/beta4; assay: as above; conditions: at 30 µM
[13] = target: Calcium-activated potassium channel subunit alpha-1 (Homo sapiens) + Leucine-rich repeat-containing protein 26 (Homo sapiens) (UniProt Q12791+Q2I0M4); assay: as above; conditions: F380Y/Slo1WT/gamma1, at 30 µM
Sequence of Calcium-activated potassium channel subunit alpha-1 (Homo sapiens) + Leucine-rich repeat-containing protein 26 (Homo sapiens) (Q2I0M4 whole entry, looked up, one chain of several): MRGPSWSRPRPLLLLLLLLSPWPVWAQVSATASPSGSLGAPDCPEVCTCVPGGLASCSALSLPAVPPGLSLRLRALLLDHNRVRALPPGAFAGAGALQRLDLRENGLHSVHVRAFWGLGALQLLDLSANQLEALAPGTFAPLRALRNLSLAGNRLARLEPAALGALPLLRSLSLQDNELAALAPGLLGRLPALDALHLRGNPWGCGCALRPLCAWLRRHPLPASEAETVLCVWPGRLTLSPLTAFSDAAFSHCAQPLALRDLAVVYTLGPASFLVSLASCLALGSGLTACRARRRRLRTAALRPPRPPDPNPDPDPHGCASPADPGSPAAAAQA

[14] = system: R275C; assay: as above; conditions: at 30 µM
[15] = system: R275C/beta1; assay: as above; conditions: at 30 µM
[16] = system: R275C/beta2Delta; assay: as above; conditions: at 30 µM
[17] = system: R275C/beta4; assay: as above; conditions: at 30 µM
[18] = system: R275C/Slo1WT/beta2; assay: as above; conditions: at 30 µM
[19] = ovarian cancer cell viability with rucaparib, profiling panel, oncology-focused library, rucaparib conditional (AID 1508598;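 active = normalized viability below 100% at a tested concentration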); conditions: patient-derived ovarian cancer cells, CellTiter-Glo viability, 144 h, stronger effect = lower value
[20] = sensitizers of A549 cells to miR-34 induction, primary screen, imaging, A549 dox-inducible miR-34, nuclei and caspase counts (AID 1347080;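 active = compounds whose cell count with miR-34 switched on is under 0.7 times the count with it off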); conditions: A549 miR-34 inducible, Hoechst nuclei count, 48 h
[21] = MELAS cybrid survival, CellTiter-Glo 48 h, stronger effect = higher value
[22] = Rieske KO mouse fibroblast survival, CellTiter-Glo 72 h
[23] = stronger effect = lower value, cell number ratio, induced over uninduced
[24] = measured here: relative caspase fold change +Dox/-Dox
[25] = measured here: total cells with miR-34 induction, stronger effect = lower value
[26] = measured here: total cells without miR-34 induction

CC(C)C[C@H](NC(=O)[C@@H](O)[C@H](N)Cc1ccccc1)C(=O)O
parasite load remaining [1]: 23.8% (inactive) | viability [1]: 136% | fluorescence ratio [2]: 0.92 (inactive) | inhibition [3]: 0.66% (inactive) | inhibition [4]: 9.06% (inactive) | fluorescence ratio [5]: 0.88 (inactive) | mean signal [6]: 255 (inactive) | z-score [7, 21]: -0.957 (inactive) | z-score [7, 22]: 0.817 | z-score [8]: 0.375 (inactive) and 0.725 (inactive) | log fold change Tl+ flux [9]: -0.0323 (inactive) | log fold change Tl+ flux [10]: -0.0233 (inactive) | log fold change Tl+ flux [11]: 0.0093 (inactive) | log fold change Tl+ flux [12]: -0.0304 (inactive) | log fold change Tl+ flux [13]: -0.0684 (inactive) | log fold change Tl+ flux [14]: -0.0391 (inactive) | log fold change Tl+ flux [15]: 0.000543 (inactive) | log fold change Tl+ flux [16]: -0.0202 (inactive) | log fold change Tl+ flux [17]: 0.00103 (inactive) | log fold change Tl+ flux [18]: -0.0673 (inactive)

O=C1CN2Cc3c(ccc(Cl)c3Cl)N=C2N1
parasite load remaining [1]: 45.6% (inactive) and 99.2% (inactive) and 57.7% (inactive) | viability [1]: 99.2% and 69.6% and 96.5% | fluorescence ratio [2]: 1.06 (inactive) | inhibition [3]: -12.3% (inactive) | inhibition [4]: -7.03% (inactive) | fluorescence ratio [5]: 1.02 (inactive) | mean signal [6]: 210 (inactive) | z-score [7, 21]: -0.241 (inactive) and 0.475 (inactive) and -0.0504 (inactive) | z-score [7, 22]: -0.321 and 0.64 and -0.821 | viability ([19]; at 0.000305 µM, OCI-C5x cells, with rucaparib 10 µM, 100% = cells with rucaparib alone): 111% (inactive) | viability ([19]; at 0.000305 µM, OCI-C5x cells, without rucaparib): 124% (inactive) | viability ([19]; at 0.000305 µM, OCI-P5x cells, with rucaparib 20 µM, 100% = cells with rucaparib alone): 98.8% (active) | viability ([19]; at 0.000305 µM, OCI-P5x cells, without rucaparib): 72% (active) | viability ([19]; at 0.00122 µM, OCI-C5x cells, with rucaparib 10 µM, 100% = cells with rucaparib alone): 113% (inactive) | viability ([19]; at 0.00122 µM, OCI-C5x cells, without rucaparib): 126% (inactive) | viability ([19]; at 0.00122 µM, OCI-P5x cells, with rucaparib 20 µM, 100% = cells with rucaparib alone): 100% (inactive) | viability ([19]; at 0.00122 µM, OCI-P5x cells, without rucaparib): 107% (inactive) | viability ([19]; at 0.00488 µM, OCI-C5x cells, with rucaparib 10 µM, 100% = cells with rucaparib alone): 115% (inactive) | viability ([19]; at 0.00488 µM, OCI-C5x cells, without rucaparib): 121% (inactive) | viability ([19]; at 0.00488 µM, OCI-P5x cells, with rucaparib 20 µM, 100% = cells with rucaparib alone): 106% (inactive) | viability ([19]; at 0.00488 µM, OCI-P5x cells, without rucaparib): 105% (inactive) | viability ([19]; at 0.0195 µM, OCI-C5x cells, with rucaparib 10 µM, 100% = cells with rucaparib alone): 111% (inactive) | viability ([19]; at 0.0195 µM, OCI-C5x cells, without rucaparib): 115% (inactive) | viability ([19]; at 0.0195 µM, OCI-P5x cells, with rucaparib 20 µM, 100% = cells with rucaparib alone): 99.6% (active) | viability ([19]; at 0.0195 µM, OCI-P5x cells, without rucaparib): 103% (inactive) | viability ([19]; at 0.0781 µM, OCI-C5x cells, with rucaparib 10 µM, 100% = cells with rucaparib alone): 109% (inactive) | viability ([19]; at 0.0781 µM, OCI-C5x cells, without rucaparib): 107% (inactive) | viability ([19]; at 0.0781 µM, OCI-P5x cells, with rucaparib 20 µM, 100% = cells with rucaparib alone): 94% (active) | viability ([19]; at 0.0781 µM, OCI-P5x cells, without rucaparib): 101% (inactive) | viability ([19]; at 0.313 µM, OCI-C5x cells, with rucaparib 10 µM, 100% = cells with rucaparib alone): 125% (inactive) | viability ([19]; at 0.313 µM, OCI-C5x cells, without rucaparib): 118% (inactive) | viability ([19]; at 0.313 µM, OCI-P5x cells, with rucaparib 20 µM, 100% = cells with rucaparib alone): 90.5% (active) | viability ([19]; at 0.313 µM, OCI-P5x cells, without rucaparib): 92.4% (active) | viability ([19]; at 1.25 µM, OCI-C5x cells, with rucaparib 10 µM, 100% = cells with rucaparib alone): 123% (inactive) | viability ([19]; at 1.25 µM, OCI-C5x cells, without rucaparib): 107% (inactive) | viability ([19]; at 1.25 µM, OCI-P5x cells, with rucaparib 20 µM, 100% = cells with rucaparib alone): 88.3% (active) | viability ([19]; at 1.25 µM, OCI-P5x cells, without rucaparib): 92.2% (active) | viability ([19]; at 5 µM, OCI-C5x cells, with rucaparib 10 µM, 100% = cells with rucaparib alone): 122% (inactive) | viability ([19]; at 5 µM, OCI-C5x cells, without rucaparib): 116% (inactive) | viability ([19]; at 5 µM, OCI-P5x cells, with rucaparib 20 µM, 100% = cells with rucaparib alone): 83.7% (active) | viability ([19]; at 5 µM, OCI-P5x cells, without rucaparib): 85.5% (active) | z-score [8]: 0.465 (inactive) and 0.535 (inactive) | log fold change Tl+ flux [9]: -0.00116 (inactive) | log fold change Tl+ flux [10]: 0.0415 (inactive) | log fold change Tl+ flux [11]: 0.0342 (inactive) | log fold change Tl+ flux [12]: 0.00749 (inactive) | log fold change Tl+ flux [13]: -0.00535 (inactive) | log fold change Tl+ flux [14]: -0.0701 (inactive) | log fold change Tl+ flux [15]: -0.00554 (inactive) | log fold change Tl+ flux [16]: -0.00347 (inactive) | log fold change Tl+ flux [17]: -0.00682 (inactive) | log fold change Tl+ flux [18]: -0.00842 (inactive)

COC(=O)C[C@](O)(CCCC(C)(C)O)C(=O)O[C@@H]1C(OC)=C[C@]23CCCN2CCc2cc4c(cc2[C@H]13)OCO4
fluorescence ratio [2]: 1 (inactive) | inhibition [3]: -0.22% (inactive) | inhibition [4]: 1.18% (inactive) | fluorescence ratio [5]: 0.99 (inactive) | mean signal [6]: 211 (inactive) | fold change [20, 23]: 1.08 (inactive) | fold change [20, 24]: 1.16 | cell count [20, 25]: 1670 | cell count [20, 26]: 1550 | z-score [8]: -0.84 (inactive) | log fold change Tl+ flux [9]: 0.0231 (inactive) | log fold change Tl+ flux [10]: -4.2e-05 (inactive) | log fold change Tl+ flux [11]: -0.00992 (inactive) | log fold change Tl+ flux [12]: 0.013 (inactive) | log fold change Tl+ flux [13]: -0.0674 (inactive) | log fold change Tl+ flux [14]: -0.0969 (inactive) | log fold change Tl+ flux [15]: -0.0403 (inactive) | log fold change Tl+ flux [16]: -0.0559 (inactive) | log fold change Tl+ flux [17]: -0.045 (inactive) | log fold change Tl+ flux [18]: 0.0211 (inactive)

CC(C)c1ccc2c(c1)c(SC(C)(C)C)c(CC(C)(C)C(=O)O)n2Cc1ccc(Cl)cc1
parasite load remaining [1]: 36.1% (inactive) | viability [1]: 67.1% | fluorescence ratio [2]: 0.95 (inactive) | inhibition [3]: 7.52% (inactive) | inhibition [4]: 1.44% (inactive) | fluorescence ratio [5]: 0.96 (inactive) | mean signal [6]: 225 (inactive) | fold change [20, 23]: 1.09 (inactive) and 1 (inactive) and 0.966 (inactive) | fold change [20, 24]: 0.262 and 1.3 and 1.57 | cell count [20, 25]: 2540 and 2670 and 5520 | cell count [20, 26]: 2340 and 2670 and 5710 | z-score [8]: -1.26 (inactive) and -1.88 (inactive) | log fold change Tl+ flux [9]: -0.0174 (inactive) | log fold change Tl+ flux [10]: 0.00246 (inactive) | log fold change Tl+ flux [11]: 0.0246 (inactive) | log fold change Tl+ flux [12]: -0.0142 (inactive) | log fold change Tl+ flux [13]: 0.00963 (inactive) | log fold change Tl+ flux [14]: 0.00647 (inactive) | log fold change Tl+ flux [15]: 0.0168 (inactive) | log fold change Tl+ flux [16]: 0.0237 (inactive) | log fold change Tl+ flux [17]: -0.00771 (inactive) | log fold change Tl+ flux [18]: 0.027 (inactive)

O=c1ncc(F)c[nH]1
parasite load remaining [1]: 102% (inactive) | viability [1]: 68.9% | fluorescence ratio [2]: 1.06 (inactive) | inhibition [3]: 0.4% (inactive) | inhibition [4]: -3.95% (inactive) | fluorescence ratio [5]: 1.05 (inactive) | mean signal [6]: 283 (inactive) | fold change [20, 23]: 0.892 (inactive) | fold change [20, 24]: 1.42 | cell count [20, 25]: 9920 | cell count [20, 26]: 11100 | z-score [8]: 0.75 (inactive) | log fold change Tl+ flux [9]: -0.0112 (inactive) | log fold change Tl+ flux [10]: 0.016 (inactive) | log fold change Tl+ flux [11]: 0.0227 (inactive) | log fold change Tl+ flux [12]: -0.00465 (inactive) | log fold change Tl+ flux [13]: 0.0169 (inactive) | log fold change Tl+ flux [14]: -0.0477 (inactive) | log fold change Tl+ flux [15]: 0.0224 (inactive) | log fold change Tl+ flux [16]: -0.0499 (inactive) | log fold change Tl+ flux [17]: 0.00687 (inactive) | log fold change Tl+ flux [18]: -0.000391 (inactive)
